Bioassay records (PubChem)
Shown are actives, neighbours in structure and some others; about 1.6% of the full set was active somewhere.
KCNQ2 block: blocks the rat KCNQ2 potassium channel; 1.1% of 310,000 active; O88943; B-score at 10 µM; AID 2156; CHO-K1 KCNQ2, FluxOR thallium flux, 20 min; hits give low values;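 active means fluorescence ratio B-score at most minus 3 library SDs, with starting brightness B-score within 2 library SDs, cut at about -5.5 in these data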
KCNQ2 pot: potentiators of rat KCNQ2 potassium channel. O88943. CHO-K1 KCNQ2, FluxOR thallium flux fluorescence; hits give high values. B-score at 10 µM. 0.54% of 310,000 active;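 active means fluorescence ratio B-score at least 3 SD of library B-scores, with initial fluorescence B-score within 3 of them, cut at about 5.3 in these data; same plate scores as AID 2156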;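 further: B-score of peak minus minimum over baseline fluorescence ratio after K+ and Tl+ stimulus; positive B-score means potentiation of KCNQ2 with more thallium influx and brighter signal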
Kir21 conf inh: confirmation of mouse Kir2.1 potassium channel inhibitors; shares compounds with KCNQ2 pot; Kir2.1-expressing cells, FluxOR thallium flux fluorescence; hits give low values; Tl flux remaining, % of negative control (hits give low values), % at 10 µM; 41% of 2,300 active; AID 2032;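 active means Primary-screen hit whose thallium flux fell at least 3 control SD below untreated wells in both duplicates, with normal baseline fluorescence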;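 further: 0% = blank wells without stimulus and 100% = stimulated no-compound controls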
HEK293 ctr: parental HEK293 activity in Kir2.1 inhibitor counter-screen; shares compounds with KCNQ2 pot; parental HEK293 cells, FluxOR thallium flux fluorescence; 0% = unstimulated blank wells; FluxOR signal as % of negative control (100 = no effect), % at 10 µM; 19% of 2,300 active; AID 2105;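 active means dye signal at least 3 control SD above or below untreated wells in both duplicates, raw fluorescence within 3, either direction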;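 further: percent is based on the flux ratio of peak minus minimum fluorescence over baseline F0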
CHO-K1 ctr: counter-screen for KCNQ2 potentiators: effect in parental CHO-K1 cells. FluxOR thallium flux fluorescence; zero = vehicle mean+3SD, 100% = vehicle-minus-blank window. 43% of 1,200 active. shares compounds with KCNQ2 pot. activity increase over 3SD of controls, % at 10 µM;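 active means signal rise of at least 3 SD above the untreated control mean, in both duplicate wells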;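 further: counter screen of KCNQ2 potentiator hits so any rise reflects channel-independent effects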
KCNQ1 pot spec: human KCNQ1 counter-target activity of KCNQ2 potentiators | shares compounds with KCNQ2 pot | CHO KCNQ1 stable, FluxOR thallium flux fluorescence; beyond 3SD, as % of vehicle-control signal | activation over 3SD threshold, % at 10 µM | 28% of 1,200 active;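 active means fluorescence ratio rise of at least 3 SD of vehicle wells above their mean, in both replicate wells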;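 further: 0% = vehicle mean plus 3 SD and 100% = vehicle minus unstimulated blank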
KCNQ2 pot conf: rat KCNQ2 channel potentiator confirmation | CHO-KCNQ2 cells, FluxOR thallium flux fluorescence | shares compounds with KCNQ2 pot | 68% of 1,200 active | potentiation, less the hit threshold, % at 10 µM;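 active means fluorescence ratio rising 3 SD or more over the vehicle control mean in both replicates, plus primary screen hit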;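 further: peak minus minimum thallium fluorescence divided by baseline after K/Tl stimulus; 0% = vehicle mean plus 3 SD and 100% = vehicle minus unstimulated blank difference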
Kir21 spec: tests whether KCNQ2 potentiators also affect mouse Kir2.1 | shares compounds with KCNQ2 pot | 2% of 1,200 active | HEK293 Kir2.1, FluxOR thallium flux fluorescence | activity over 3SD threshold, % at 10 µM;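 active means fluorescence ratio rise of at least 3 SD above the vehicle-control mean, seen in both replicates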;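 further: 0% = vehicle mean plus 3 SD and 100% = vehicle minus no-stimulus blank window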
KCNQ2 W236L pot: KCNQ2 potentiators acting on retigabine-insensitive rat KCNQ2 W236L mutant | 10% of 940 active | current increase over 3SD of negative controls (%), hits give high values, % at 25 µM | CHO KCNQ2-W236L, automated patch clamp current | shares compounds with KCNQ2 pot | AID 2558;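 active means current increase at least 3 SD of the untreated controls above them in both duplicate recordings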
Target sequence (O88943 whole entry W236L, looked up): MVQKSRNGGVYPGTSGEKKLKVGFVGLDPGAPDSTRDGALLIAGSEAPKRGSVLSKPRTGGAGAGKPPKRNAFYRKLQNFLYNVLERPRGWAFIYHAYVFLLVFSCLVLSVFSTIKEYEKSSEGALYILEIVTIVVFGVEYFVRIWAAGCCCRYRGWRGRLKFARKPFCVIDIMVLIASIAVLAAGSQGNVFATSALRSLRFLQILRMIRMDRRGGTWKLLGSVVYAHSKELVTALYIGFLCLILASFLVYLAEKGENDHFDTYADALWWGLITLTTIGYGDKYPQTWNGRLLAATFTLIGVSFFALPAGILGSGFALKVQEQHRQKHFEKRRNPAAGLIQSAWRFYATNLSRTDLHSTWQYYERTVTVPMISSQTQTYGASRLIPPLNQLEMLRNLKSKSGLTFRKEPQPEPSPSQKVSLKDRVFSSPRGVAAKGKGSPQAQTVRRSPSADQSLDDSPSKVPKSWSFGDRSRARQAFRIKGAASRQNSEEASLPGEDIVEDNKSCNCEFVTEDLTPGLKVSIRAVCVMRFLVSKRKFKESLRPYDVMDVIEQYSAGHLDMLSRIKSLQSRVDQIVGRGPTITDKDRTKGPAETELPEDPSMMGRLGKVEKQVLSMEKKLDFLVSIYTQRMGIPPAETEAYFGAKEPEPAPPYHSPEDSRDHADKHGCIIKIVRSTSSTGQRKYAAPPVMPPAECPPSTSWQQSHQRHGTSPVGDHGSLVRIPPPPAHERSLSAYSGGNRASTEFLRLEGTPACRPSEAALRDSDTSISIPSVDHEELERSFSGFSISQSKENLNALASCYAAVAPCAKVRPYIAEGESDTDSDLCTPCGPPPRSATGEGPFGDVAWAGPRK
The depositor's hits bear a star; i = inactive; . = no result shown.

SMILES	KCNQ2 block	KCNQ2 pot	Kir21 conf inh	HEK293 ctr	others
CC(C)Cc1nc(SCC(=O)N2CCCC2)c2c(=O)n(C)c(=O)n(C)c2n1	i	6.52*	i	i	CHO-K1 ctr=32.6*;KCNQ1 pot spec=-10.3;KCNQ2 pot conf=19.4*;Kir21 spec=-8.8;KCNQ2 W236L pot=i
Fc1ccc(N2CCN(Cc3c[nH]c4ccccc34)CC2)cc1	i	0.09	19.0%*	i
O=C(/C=C/c1ccccc1)NC(=S)N1CCSCC1	i	.	.	.
C/C(=N\O)C(=O)C(CN1CCCCC1)CN1CCCCC1	i	6.04*	i	i	CHO-K1 ctr=-6.4;KCNQ1 pot spec=35.4*;KCNQ2 pot conf=-2.4;Kir21 spec=-31.2
O=C(NCc1ccccc1)c1nc(S(=O)(=O)Cc2ccccc2)ncc1Cl	i	.	.	.
CCC(C)Oc1nc2c(c(=O)n(C)c(=O)n2C)n1C (configuration not stated)	i	0.08	.	.
N#C/C(=C\c1ccc(-c2cccc([N+](=O)[O-])c2)o1)C(=O)Nc1nc(-c2cccs2)cs1	i	6.77*	i	i	CHO-K1 ctr=16.7*;KCNQ1 pot spec=-20.0;KCNQ2 pot conf=-17.5;Kir21 spec=-38.2
COc1cc(OC)cc(C(=O)NNC(=O)C(=O)Nc2cc(OC)c(Cl)cc2OC)c1	i	9.3*	i	182.5%*	CHO-K1 ctr=-2.2;KCNQ1 pot spec=-12.9;KCNQ2 pot conf=-4.3;Kir21 spec=-25.6;KCNQ2 W236L pot=i
CC(C)(C)c1ccc(-c2nc(-c3ccncc3)no2)cc1	i	7*	i	i	CHO-K1 ctr=54.1*;KCNQ1 pot spec=-12.9;KCNQ2 pot conf=45.5*;Kir21 spec=-35.8;KCNQ2 W236L pot=i
Cn1c(CSc2ncccn2)nnc1SCC(=O)N1CCCCCC1	i	0.82	.	.
N/C(=N\OC(=O)/C=C/c1ccccc1Cl)c1ccncc1	i	1.52	.	.
O=C(c1cc(COc2ccc(F)cc2F)on1)N1CCN(C2CCCC2)C(=O)C1	i	.	.	.
CCN(Cc1ccccc1)CC(O)COC(c1ccc(OC)cc1)c1ccc(OC)cc1 (configuration not stated)	i	.	65.5%*	i
O=C(CCNS(=O)(=O)c1ccccc1)N1CCC(Cc2ccccc2)CC1	i	10.5*	i	i	CHO-K1 ctr=13.9*;KCNQ1 pot spec=87.7*;KCNQ2 pot conf=8.7*;Kir21 spec=-35.6;KCNQ2 W236L pot=i
C=CCNC(=S)Nc1nc2c(cc1C(=O)OCC)CCCC2	i	4.29	.	.
Cc1ccc(C)c(Cn2c3ccccc3c3cnn(CC(=O)NCc4ccccn4)c(=O)c32)c1	i	1.18	.	.
O=C(O)CCn1c(SCc2ccccc2)nc2ccccc21	i	0.07	.	.
Cc1cc(C)c(C)c(OCCNCc2ccccc2)c1	i	.	.	.
CC[N+](CC)(CC)CCCCOc1ccc2c(c1)C(=O)c1cc(OCCCC[N+](CC)(CC)CC)ccc1-2	i	0.9	.	.
CC(=O)N1CCN(C(=O)CCc2cc(C(C)(C)C)c(O)c(C(C)(C)C)c2)CC1	i	.	.	.
Cc1cc(N)n(-c2ccc(S(=O)(=O)c3ccc(C(C)C)cc3)cc2)n1	i	1.52	.	.
COc1ccc(CCNC(=O)C2CC2)cc1OC	i	.	.	.
O=C(CCNC(=O)c1ccccc1Cl)NCCc1ccc(C(F)(F)F)cc1	i	.	.	.
O=C(Nc1ccc(S(=O)(=O)NCc2ccccc2)cc1)C1CCCCC1	i	.	.	.
O=c1c2ccccc2sc2ccc(C#CC3(O)CCCCC3)cc12	i	.	.	.
COc1cc(/C=N/NC(=O)c2ccc(Cl)c(S(N)(=O)=O)c2)ccc1OCC(N)=O	i	.	.	.
NC1=NC[C@H](Cc2ccccc2)N1CCCCC1CCCCC1	i	.	32.0%*	i
